# Data from PMC5540273 (PLoS ONE, 2017).
# Like-named read-outs stand apart in the source and are kept apart here.
# Assays:
# FGFR1 = conditions: concentration: 1 μM, replicates: in singlicate; n = 1
# FGFR2 = conditions: concentration: 1 μM, replicates: in singlicate; n = 1
# FGFR3 = conditions: concentration: 1 μM, replicates: in singlicate; n = 1
# FGFR4 = conditions: concentration: 1 μM, replicates: in singlicate; n = 1
# FGR = conditions: concentration: 1 μM, replicates: in singlicate; n = 1
# FLT1 = conditions: concentration: 1 μM, replicates: in singlicate; n = 1
# FLT3-autoinhibited = conditions: concentration: 1 μM, replicates: in singlicate; n = 1
# FLT3 = conditions: concentration: 1 μM, replicates: in singlicate; n = 1
# FLT4 = conditions: concentration: 1 μM, replicates: in singlicate; n = 1
# FRK = conditions: concentration: 1 μM, replicates: in singlicate; n = 1
# FYN = conditions: concentration: 1 μM, replicates: in singlicate; n = 1
# GAK = conditions: concentration: 1 μM, replicates: in singlicate; n = 1
# GCN2(Kin.Dom.2,S808G) = test system: T1, GCN2(Kin.Dom.2,S808G); conditions: concentration: 1 μM, replicates: in singlicate; n = 1
# T1 construct: gene EIF2AK4
# GRK1 = conditions: concentration: 1 μM, replicates: in singlicate; n = 1
# GRK2 = test system: T2, GRK2; conditions: concentration: 1 μM, replicates: in singlicate; n = 1
# T2 construct: gene ADRBK1
# GRK3 = test system: T3, GRK3; conditions: concentration: 1 μM, replicates: in singlicate; n = 1
# T3 construct: gene ADRBK2
# GRK4 = conditions: concentration: 1 μM, replicates: in singlicate; n = 1
# GRK7 = conditions: concentration: 1 μM, replicates: in singlicate; n = 1
# GSK3A = conditions: n = 1
# GSK3B = conditions: n = 1
# [1] = concentration: 1 μM, replicates: in singlicate
# 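Also: KINOMEscan kinase panel screen.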
smiles,measurement,setting,value
COC(=O)Nc1nc2ccc(Oc3ccc(NC(=O)Nc4cc(C(F)(F)F)ccc4F)cc3)cc2n1C.Cl [GW692089],%Inh,FGFR1,2%
same,%Inh,FGFR2,0%
same,%Inh,FGFR3,7%
same,%Inh,FGFR4,0%
same,%Inh,FGR,28%
same,%Inh,FLT1,89%
same,%Inh,FLT3-autoinhibited,3%
same,%Inh,FLT3,99%
same,%Inh,FLT4,87%
same,%Inh,FRK,69%
same,%Inh,FYN,0%
same,%Inh,GAK,0%
same,%Inh,"GCN2(Kin.Dom.2,S808G)",0%
same,%Inh,GRK1,0%
same,%Inh,GRK2,0%
same,%Inh,GRK3,49%
same,%Inh,GRK4,6%
same,%Inh,GRK7,0%
same,%Inh,GSK3A; [1],9%
same,%Inh,GSK3B; [1],0%
COc1cccc(NC(=O)NC2CCN(c3ccnc(Nc4cc(OC)c(OC)c(OC)c4)n3)C2)c1 (stereo not shown) [GSK1379763],%Inh,FGFR1,0%
same,%Inh,FGFR2,0%
same,%Inh,FGFR3,8%
same,%Inh,FGFR4,1%
same,%Inh,FGR,25%
same,%Inh,FLT1,24%
same,%Inh,FLT3-autoinhibited,14%
same,%Inh,FLT3,62%
same,%Inh,FLT4,37%
same,%Inh,FRK,0%
same,%Inh,FYN,42%
same,%Inh,GAK,31%
same,%Inh,"GCN2(Kin.Dom.2,S808G)",4%
same,%Inh,GRK1,0%
same,%Inh,GRK2,0%
same,%Inh,GRK3,15%
same,%Inh,GRK4,0%
same,%Inh,GRK7,0%
same,%Inh,GSK3A; [1],0%
same,%Inh,GSK3B; [1],45%
C[C@@H]1CC[C@@H](C(=O)Nc2ccccc2)CN1c1cc(-c2ccc3c(N)n[nH]c3c2)nc(N)n1 [GSK2286062],%Inh,FGFR1,0%
same,%Inh,FGFR2,0%
same,%Inh,FGFR3,4%
same,%Inh,FGFR4,0%
same,%Inh,FGR,19%
same,%Inh,FLT1,0%
same,%Inh,FLT3-autoinhibited,0%
same,%Inh,FLT3,0%
same,%Inh,FLT4,0%
same,%Inh,FRK,0%
same,%Inh,FYN,25%
same,%Inh,GAK,19%
same,%Inh,"GCN2(Kin.Dom.2,S808G)",0%
same,%Inh,GRK1,0%
same,%Inh,GRK2,0%
same,%Inh,GRK3,10%
same,%Inh,GRK4,0%
same,%Inh,GRK7,0%
same,%Inh,GSK3A; [1],0%
same,%Inh,GSK3B; [1],0%
CC(=O)N1CCN(c2ccc(Nc3nccc(-c4sc(C(C)C)nc4-c4cccc(NS(=O)(=O)c5cccc(Cl)c5)c4)n3)cn2)CC1 [GSK1660437],%Inh,FGFR1,20%
same,%Inh,FGFR2,0%
same,%Inh,FGFR3,7%
same,%Inh,FGFR4,0%
same,%Inh,FGR,78%
same,%Inh,FLT1,81%
same,%Inh,FLT3-autoinhibited,9%
same,%Inh,FLT3,33%
same,%Inh,FLT4,82%
same,%Inh,FRK,70%
same,%Inh,FYN,73%
same,%Inh,GAK,90.9%
same,%Inh,"GCN2(Kin.Dom.2,S808G)",100%
same,%Inh,GRK1,0%
same,%Inh,GRK2,12%
same,%Inh,GRK3,0%
same,%Inh,GRK4,30%
same,%Inh,GRK7,0%
same,%Inh,GSK3A; [1],12%
same,%Inh,GSK3B; [1],10%
CC(C)(C)c1ccc2nccc(Nc3cccc(O)c3)c2c1 [GW856795],%Inh,FGFR1,0%
same,%Inh,FGFR2,0%
same,%Inh,FGFR3,0%
same,%Inh,FGFR4,0%
same,%Inh,FGR,54%
same,%Inh,FLT1,0%
same,%Inh,FLT3-autoinhibited,64%
same,%Inh,FLT3,10%
same,%Inh,FLT4,0%
same,%Inh,FRK,84%
same,%Inh,FYN,71%
same,%Inh,GAK,62%
same,%Inh,"GCN2(Kin.Dom.2,S808G)",15%
same,%Inh,GRK1,9%
same,%Inh,GRK2,39%
same,%Inh,GRK3,0%
same,%Inh,GRK4,16%
same,%Inh,GRK7,17%
same,%Inh,GSK3A; [1],0%
same,%Inh,GSK3B; [1],9%
CCn1c(-c2nonc2N)nc2c(C#CC(C)(C)O)ncc(OCCCCN)c21.O=C(O)C(F)(F)F.O=C(O)C(F)(F)F [GSK507274],%Inh,FGFR1,0%
same,%Inh,FGFR2,60%
same,%Inh,FGFR3,5%
same,%Inh,FGFR4,9%
same,%Inh,FGR,33%
same,%Inh,FLT1,23%
same,%Inh,FLT3-autoinhibited,0%
same,%Inh,FLT3,0%
same,%Inh,FLT4,15%
same,%Inh,FRK,26%
same,%Inh,FYN,0%
same,%Inh,GAK,41%
same,%Inh,"GCN2(Kin.Dom.2,S808G)",13%
same,%Inh,GRK1,65%
same,%Inh,GRK2,0%
same,%Inh,GRK3,44%
same,%Inh,GRK4,21%
same,%Inh,GRK7,75%
same,%Inh,GSK3A; 1 µM,78%
same,%Inh,GSK3B; 1 µM,100%
CCS(=O)(=O)c1ccc(OC)c(Nc2nccc(-c3c(-c4cccc(NC(=O)c5c(F)cccc5F)c4)nn4ncccc34)n2)c1 [GSK326180],%Inh,FGFR1,0%
same,%Inh,FGFR2,0%
same,%Inh,FGFR3,16%
same,%Inh,FGFR4,16%
same,%Inh,FGR,64%
same,%Inh,FLT1,90%
same,%Inh,FLT3-autoinhibited,0%
same,%Inh,FLT3,0%
same,%Inh,FLT4,29%
same,%Inh,FRK,61%
same,%Inh,FYN,53%
same,%Inh,GAK,0%
same,%Inh,"GCN2(Kin.Dom.2,S808G)",8%
same,%Inh,GRK1,0%
same,%Inh,GRK2,0%
same,%Inh,GRK3,17%
same,%Inh,GRK4,0%
same,%Inh,GRK7,0%
same,%Inh,GSK3A; [1],12%
same,%Inh,GSK3B; [1],2%
COc1ccc(Nc2nccc(NCCNC(=O)c3cc4ccccc4s3)n2)cc1 [GSK1379896],%Inh,FGFR1,0%
same,%Inh,FGFR2,0%
same,%Inh,FGFR3,5%
same,%Inh,FGFR4,9%
same,%Inh,FGR,1%
same,%Inh,FLT1,19%
same,%Inh,FLT3-autoinhibited,0%
same,%Inh,FLT3,0%
same,%Inh,FLT4,10%
same,%Inh,FRK,0%
same,%Inh,FYN,33%
same,%Inh,GAK,42%
same,%Inh,"GCN2(Kin.Dom.2,S808G)",3%
same,%Inh,GRK1,6%
same,%Inh,GRK2,3%
same,%Inh,GRK3,0%
same,%Inh,GRK4,0%
same,%Inh,GRK7,0%
same,%Inh,GSK3A; [1],7%
same,%Inh,GSK3B; [1],13%
